This is an account of results in ChEMBL document CHEMBL3988442, “University of Dundee, Small-Polar-MMV Screening Library” (2021).

Each structure is given as a SMILES string. Hit rate of the full screen: of about 69,000 compounds, about 950 (1.4%) showed an effect of 50% or more. The list comes from a sample in which strong results are over-represented; it also holds similar structures and randomly drawn compounds.

For the test, the system named is Mycobacterium tuberculosis. The experiment in a line: Cornell M. t heat shock assay. Further: in the data most compounds retested in dose-response had high values. Type of test: functional, organism-based. Further details: dose or concentration left out as unconfirmed.
Consider `CC(C)(C)c1cc(NC(=O)CN2CCCC2Cn2cncn2)on1` (stereo not drawn), for which the “Percent Effect” value was 2.377%.
Take `COc1cccc(CNCc2ccc(F)cc2Cl)c1O`: the “Percent Effect” value is recorded as 10.28%.
As to `Cc1ccc(CN2C[C@@H]3CCN(Cc4cccnc4)C(=O)[C@H]3C2)s1.O=C(O)C(F)(F)F.O=C(O)C(F)(F)F`, the “Percent Effect” value was determined as -19.89%.
Then `COC[C@@H]1CCC[C@]12CN(Cc1ccco1)CCO2.O=C(O)C(F)(F)F`, with -13.34%.
Then `c1ccc(CN2CCN(c3ccc4nncn4n3)CC2)nc1`, with 6.511%.
Then `c1cc(-c2cncnc2)cc(-c2ccn(CC3CCNC3)n2)c1` (stereo not drawn), with 8.343%; and `COCCn1ccc2ccc(C(=O)O)cc21`, with -0.8971%; and `O=C(O)C(F)(F)F.c1ccc(N2CCCC3(CCN(Cc4cccs4)C3)C2)nc1` (stereo not drawn), with -4.42%.
For the compound `O=C(O)c1cc(/C=C/c2cccc3ccccc23)ncn1`, the “Percent Effect” value is given as -14.83%.
With `COc1cc(CNC(c2ccccc2)c2nccn2C)cc(OC)c1` (stereo not drawn), the “Percent Effect” value came out at 110.9%.
On to `CCc1[nH]c2c(CNC(=O)C3CNC(=O)C3)cc(C)cc2c1C` (stereo not drawn), for which the “Percent Effect” value is on record as 7.867%.
For the compound `Clc1ccc(OCCNCCn2cccn2)cc1`, the “Percent Effect” value is recorded as -6.93%.
As to `COCC(=O)N1CCCn2c(CN3CCOCC3)nnc2C1.O=C(O)C(F)(F)F`, the “Percent Effect” value amounted to -20.35%.
With `Cc1cc(C)n(C2CCN(Cc3nc4ccccc4n3C)CC2)n1`, the “Percent Effect” value is recorded as -15.39%.
In the case of `CCOCCNc1nc(-c2ccncc2)nc2c1CCNCC2`, the “Percent Effect” value is recorded as -10.32%.
As for `N#Cc1ncn(Cc2c(F)cccc2Cl)n1`, the “Percent Effect” value was -2.259%.
As for `CCCn1cc(NC(=O)c2cccc(CN3CC[C@H](O)C3)c2)nn1`, the “Percent Effect” value is given as 18.76%.
For the compound `CN(C)CC(=O)N1CCC2(CC1)CN(c1ccsc1)C(=O)CO2.O=C(O)C(F)(F)F`, the “Percent Effect” value is given as -14.58%.
As to `O=C(NCCc1cccs1)[C@H]1CO[C@H]2CCN(C3CCC3)C[C@H]2C1.O=C(O)C(F)(F)F`, the “Percent Effect” value is 6.34%.
Then `CN(C)C(=O)N1CCN(Cc2cnn(C)c2)CC2(CNC(=O)C2)C1.O=C(O)C(F)(F)F` (stereo not drawn), with 0.6854%; and `O=C(Nc1cccnc1)[C@H]1C[C@@H]2CN(C(=O)NC3CCCC3)C[C@H]1O2`, with -0.1164%.
With `CCCc1nc(N2CCCCC2)c2c(n1)c(C)nn2CC` the figure was -7.298%; with `CC(C)c1nc(N2CCC(N3CCCC(O)C3)CC2)c2cnn(C)c2n1` (stereo not drawn), -1.228%.
For `Cc1ccsc1C(=O)Nc1ccc(N2CCC(O)CC2)c(C#N)c1`, the “Percent Effect” value was found to be 75.65%.
Regarding `O=C(O)C(F)(F)F.O=C(O)C(F)(F)F.O=C1[C@H]2CN(Cc3ccccn3)C[C@H]2CN1c1ccsc1`, the “Percent Effect” value was -8.069%.
Take `CSCC(=O)Nc1ncn(Cc2cccc(Br)c2)n1`: the “Percent Effect” value is recorded as -31.04%.
Take `CC(C)OCc1nn(C)c2c1CN(Cc1cccs1)CC2.O=CO`: the “Percent Effect” value was 3.631%.
With `CCn1ncc2c1CN(CCc1cccc(Cl)c1)CC2COC.O=C(O)C(F)(F)F.O=C(O)C(F)(F)F` (stereo not drawn) the figure was -10.95%; with `CN1CCOC(CNCc2csc(C3CCCC3)n2)C1` (stereo not drawn), 51.17%; with `c1csc(-c2noc(CNCCn3cccn3)n2)c1`, -3.991%.
As for `O=C(O)C(F)(F)F.O=C([C@@H]1C[C@@H]2CCN(Cc3ccc4c(c3)OCO4)C[C@@H]2O1)N1CCCC1`, the “Percent Effect” value is -15.24%.
`Cc1cccc(N2CCOCC3(C2)CN(c2ccoc2)C(=O)CO3)n1.O=C(O)C(F)(F)F` (stereo not drawn): the “Percent Effect” value is 36.14%.
Consider `O=C(O)C(F)(F)F.O=C(O)C(F)(F)F.c1cc(CN2C[C@@H]3OCCN(CC4CCCO4)[C@@H]3C2)cs1` (stereo partly drawn), for which the “Percent Effect” value is reported as -21.3%.
Then `Cc1cc(C(=O)N2CCN(c3nc4c(F)cccc4s3)CC2)no1`, with 70.89%; and `CC(=O)N1CCCC1c1csc(Nc2cnccn2)n1` (stereo not drawn), with -5.066%.
With `CC(C)OCc1ncn2c1CN(Cc1cccs1)CCC2.O=C(O)C(F)(F)F` the figure was -1.604%; with `Cc1cccc(C)c1CCNC(=O)N1CCCC2(C1)OCCO2`, 5.49%.
Regarding `Cc1noc(NC(=O)c2ccc(OC(F)(F)F)cc2)n1`, the “Percent Effect” value was 102.9%.
With `O=C(O)C(F)(F)F.O=C(c1ccco1)N1CC[C@@H]2O[C@@H](COCCN3CCCC3)CC[C@@H]21` the figure was -12.96%; with `O=C(O)C(F)(F)F.c1ccc(CN2CCCn3nnc(CNc4ncccn4)c3C2)nc1`, 11.56%.
Turning to `Cn1ccnc1C(NCc1ccc(Br)cc1)c1ccccc1` (stereo not drawn), the “Percent Effect” value was 112.1%.
As for `O=c1[nH]c(N2CCCCC2)nc2c1CCN(Cc1cccnc1)C2`, the “Percent Effect” value is given as -9.833%.
Regarding `Cc1csc(CN2CCC[C@]3(C[C@@H](Oc4ccccn4)CO3)C2)n1.O=C(O)C(F)(F)F.O=C(O)C(F)(F)F`, the “Percent Effect” value was found to be -18.33%.
Then `CC(N)Cc1ccccc1Sc1ccc(O)cc1.CC(N)Cc1ccccc1Sc1ccc(O)cc1.O=C(O)C(=O)O` (stereo not drawn), with 54.17%; and `CC[C@@H]1N(Cc2ccc(C)s2)CCC[C@]12CCC(=O)N2C.O=C(O)C(F)(F)F`, with 1.978%.
In the case of `Cc1noc(NC(=O)c2ccc(Br)cc2)n1`, the “Percent Effect” value was found to be 103.7%.
For the compound `OC1CCN(C2CCN(c3ccc(Cn4ccnc4)cn3)CC2)CC1`, the “Percent Effect” value worked out at 13.23%.
Regarding `O=C(O)C(F)(F)F.O=C1Nc2ccccc2C12CCN(Cc1cccs1)CC2`, the “Percent Effect” value is recorded as -5.404%.
Then `CCN1CCC2(CC1)CC(NC(=O)c1c[nH]cn1)c1ccccc1O2` (stereo not drawn), with 11.74%.
As to `COCC1c2c(cnn2C)CCN1C(=O)c1cc(C)on1.O=C(O)C(F)(F)F` (stereo not drawn), the “Percent Effect” value came to 28.69%.
In the case of `COc1ccc(NC(=O)C2OC(c3cccs3)=NN2C(C)=O)cc1OC` (stereo not drawn), the “Percent Effect” value was 54.99%.
As for `CC(c1ccccn1)N(C)Cc1cccc(C(=O)Nc2nccn2C)c1` (stereo not drawn), the “Percent Effect” value was determined as 74%.
With `Cl.O=C(c1ccccc1)N1CCC2(CC1)CNc1c(F)cccc12` the figure was 9.544%; with `CC(=O)N1CCC[C@@H](NCc2c[nH]c3ccccc23)[C@@H]1c1ccc(C)s1.Cl`, 67.48%.
On to `Cc1ccc(CN2CCC3(CCC(C(=O)N(C)C)O3)CC2)o1.O=C(O)C(F)(F)F` (stereo not drawn), for which the “Percent Effect” value is listed as -7.412%.
Then `O=C(NC1CCC1)[C@@H]1C[C@@H]2CCN(Cc3cccs3)C[C@@H]2O1.O=C(O)C(F)(F)F`, with 3.012%; and `c1cc(-c2nc3c(c(NCCc4c[nH]cn4)n2)CCNCC3)ccn1`, with -32.96%.
With `Cn1cc2c(n1)C(CNCc1ccco1)OCC2.O=C(O)C(F)(F)F.O=C(O)C(F)(F)F` (stereo not drawn), the “Percent Effect” value is -43.95%.
As for `Cc1nnc([C@]23COC[C@H]2CN(S(=O)(=O)c2cccnc2)C3)o1.O=C(O)C(F)(F)F`, the “Percent Effect” value is recorded as 48.22%.
Regarding `Nc1nc(CN2CCCC2Cn2cncn2)nc2ccccc12` (stereo not drawn), the “Percent Effect” value came to -4.506%.
Take `Cc1ccc(CCNC(=O)c2cccnc2)o1`: the “Percent Effect” value is reported as 80.23%.
As for `Cc1ccc(N2CCC3(CC2)CNC(=O)CO3)nn1.O=C(O)C(F)(F)F`, the “Percent Effect” value is recorded as -15.23%.
Then `FC1(F)CCN(Cc2ccccn2)CC12CCN(c1cccnc1)C2.O=C(O)C(F)(F)F.O=C(O)C(F)(F)F.O=C(O)C(F)(F)F` (stereo not drawn), with -10.62%.
For the compound `CCN1CCC2(CC1)OCCN2C(=O)c1ccc(OC)c(Cl)c1.Cl`, the “Percent Effect” value is 7.471%.
On to `CSc1ccc(CNC(c2ccccc2)c2nccn2C)cc1` (stereo not drawn), for which the “Percent Effect” value worked out at 105.2%.
Regarding `CCn1ncc2c1C(COC)N(C(=O)c1cccs1)CC2.O=C(O)C(F)(F)F` (stereo not drawn), the “Percent Effect” value was 19.39%.
With `CCN(CC)C(=O)c1nnsc1-c1ccc(Cl)cc1`, the “Percent Effect” value is -12.37%.
With `Cn1ncc2c1CN(Cc1ccc(F)cc1)CC2COCC1CC1.O=C(O)C(F)(F)F.O=C(O)C(F)(F)F` (stereo not drawn), the “Percent Effect” value is -18.92%.
As for `CCC(NC(=O)Nc1ccc(OC)c(C)c1)c1ccncc1` (stereo not drawn), the “Percent Effect” value worked out at 91.94%.
Then `O=C(O)C(F)(F)F.O=C(O)C(F)(F)F.O=C1COC2(CCN(Cc3ccncc3)CC2)CN1c1ccccc1`, with -2.605%.
With `CC(C)Nc1oc(-c2ccc(S(=O)(=O)N(C)C)o2)nc1C#N` the figure was -8.92%.
Then `O=C(O)C(F)(F)F.O=C(O)C(F)(F)F.O=C([C@H]1C[C@H]2OCC[C@H]2N(Cc2cccnc2)C1)N1CCCO1`, with -0.4009%; and `O=C(O)C(F)(F)F.O=C1[C@H]2CN(CC3CC3)C[C@H]2CN1c1ccsc1`, with 20.81%; and `Cc1ccc2[nH]c(CN(C)Cc3ccccc3C(=O)O)nc2c1`, with -3.354%.
As for `CC[C@@H]1N(Cc2nccs2)CCC[C@]12CCC(=O)N2C.O=C(O)C(F)(F)F`, the “Percent Effect” value is recorded as -9.457%.
Consider `Cc1noc(C)c1-c1nc(C2CCCNC2)ccc1CO.Cl.Cl` (stereo not drawn), for which the “Percent Effect” value amounted to 6.462%.
Consider `Cc1ccc(N2CC[C@H]3C[C@@H](C(=O)N4CCOCC4)O[C@H]3C2)nn1.O=C(O)C(F)(F)F`, for which the “Percent Effect” value is listed as 9.789%.
With `C[C@H]1C(=O)NC[C@H]2CN(CCc3ccccc3)C[C@H]21.O=C(O)C(F)(F)F` the figure was -3.474%; with `Cc1cnn(CCNCc2csc(-c3ccc(C)o3)n2)c1`, 64.15%.
Take `Cc1ccccc1C1CCN(CCNC(=O)CS(C)(=O)=O)C1` (stereo not drawn): the “Percent Effect” value turned out to be -16.65%.
As to `O=c1[nH]nc(CNCc2ccc(OC34CCCN(CC3)C4)cc2)[nH]1` (stereo not drawn), the “Percent Effect” value worked out at -6.374%.
As for `COc1ccc(CNC(=O)N2CCN(CC(O)C3CC3)CC2)cc1.Cl` (stereo not drawn), the “Percent Effect” value is 14.41%.
For `CSc1ccc(CNC(c2ccc(F)cc2)c2nccn2C)cc1` (stereo not drawn), the “Percent Effect” value is 112.9%.
With `O=C(CNc1cccc(S(=O)(=O)C(F)F)c1)NCc1ccco1` the figure was 18.67%; with `CC(c1ccco1)N(C)Cc1cccc(C(=O)Nc2nccn2C)c1` (stereo not drawn), 105%; with `CCC(CN1CCOCC1)n1cncc1-c1ccc2c(c1)CCN2CC.Cl` (stereo not drawn), 100.9%.
As for `Cc1cccc(COc2ccc(C(C)N)cc2)c1.Cl` (stereo not drawn), the “Percent Effect” value amounted to 2.748%.
Regarding `O=C(Nc1cnccn1)[C@@H]1CC[C@@H]2[C@@H](CCN2Cc2nccs2)O1.O=C(O)C(F)(F)F`, the “Percent Effect” value is recorded as 0.9525%.
